In article PMC7862700, “An all-to-all approach to the identification of sequence-specific readers for epigenetic DNA modifications on cytosine” one finds binding signal data, which are given here for 1 sequence.

Holding throughout (experiment): DAPPL (digital affinity profiling via proximity ligation, sequencing); 10 mM Tris-HCl pH 7.5, 50 mM NaCl, 1 mM DTT, 4% glycerol, room temperature, 30 min; GST-TFs on glutathione beads, 16-mer random dsDNA library, 0.1% formaldehyde crosslink after washing; high values mean tight binding
One assay has as its target T1, FEV (Homo sapiens, UniProt Q99581 1-238).
T1 sequence: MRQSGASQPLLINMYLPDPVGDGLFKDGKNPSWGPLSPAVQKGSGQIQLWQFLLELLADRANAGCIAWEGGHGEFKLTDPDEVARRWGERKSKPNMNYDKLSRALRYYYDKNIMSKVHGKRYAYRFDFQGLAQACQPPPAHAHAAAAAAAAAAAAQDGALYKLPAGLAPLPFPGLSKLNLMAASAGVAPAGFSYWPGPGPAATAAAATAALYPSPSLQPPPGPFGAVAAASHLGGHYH
The note with it: protein: recombinant; tags: N-terminal GST; dsDNA, one strand shown. An outline of the steps: (§1)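 After expression in yeast as GST fusions, human transcription factors were bound to glutathione beads, DNA-barcoded and mixed with a tag-only sample. The pools were incubated with 200 nmole of a 16-mer random double-stranded DNA library in Tris/NaCl/DTT/glycerol buffer (30 min, room temperature), washed and crosslinked with 0.1% formaldehyde. Proximity ligation with BsaI/T4 ligase ran for 1 h at 37 °C, before PCR amplification and sequencing on an Illumina NextSeq500. Binding signal is a hexamer's read frequency for a factor divided by its frequency for the tag-only sample.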

The target of the next assay is ETV5 (Homo sapiens, UniProt P41161 1-510). The note with it: protein: recombinant; tags: N-terminal GST; dsDNA, one strand shown. The method in brief:
as §1

Another assay has as its target HSF1 (Homo sapiens, UniProt Q00613 1-529). To be noted: protein: recombinant; tags: N-terminal GST; chain copies: 3; dsDNA, one strand shown. The method in brief: as §1
The target of the next assay is T2, SPIC (Homo sapiens, UniProt Q8N5J4 1-248).
T2 sequence: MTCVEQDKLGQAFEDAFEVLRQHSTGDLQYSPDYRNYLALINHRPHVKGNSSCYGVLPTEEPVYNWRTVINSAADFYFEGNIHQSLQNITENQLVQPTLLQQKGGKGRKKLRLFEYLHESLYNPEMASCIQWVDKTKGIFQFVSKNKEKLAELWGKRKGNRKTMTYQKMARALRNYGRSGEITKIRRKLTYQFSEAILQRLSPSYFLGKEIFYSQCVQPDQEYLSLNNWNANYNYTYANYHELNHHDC
The note with it: protein: recombinant; tags: N-terminal GST; dsDNA, one strand shown. The method in brief:
as §1

In a further assay the target is ELF4 (Homo sapiens, UniProt Q99607 1-663). The note with it: protein: recombinant; tags: N-terminal GST; dsDNA, one strand shown. An outline of the steps: as §1
For another assay, the target named is T3, ELK4 (Homo sapiens, UniProt P28324-2 1-405).
T3 sequence: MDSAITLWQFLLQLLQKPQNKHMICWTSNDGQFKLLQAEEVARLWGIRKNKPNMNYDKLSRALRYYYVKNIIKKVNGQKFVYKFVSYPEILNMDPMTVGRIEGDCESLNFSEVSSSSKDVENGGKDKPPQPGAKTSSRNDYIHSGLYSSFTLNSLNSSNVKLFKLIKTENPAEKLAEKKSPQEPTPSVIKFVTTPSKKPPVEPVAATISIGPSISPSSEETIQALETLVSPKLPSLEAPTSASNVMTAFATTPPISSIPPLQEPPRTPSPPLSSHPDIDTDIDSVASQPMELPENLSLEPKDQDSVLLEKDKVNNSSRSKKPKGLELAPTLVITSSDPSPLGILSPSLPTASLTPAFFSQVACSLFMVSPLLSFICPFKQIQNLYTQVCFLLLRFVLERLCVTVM
To be noted: protein: recombinant; tags: N-terminal GST; dsDNA, one strand shown. The method in brief: as §1

The next assay has as its target T4, ETV2 (Homo sapiens, UniProt O00321 1-342).
T4 sequence: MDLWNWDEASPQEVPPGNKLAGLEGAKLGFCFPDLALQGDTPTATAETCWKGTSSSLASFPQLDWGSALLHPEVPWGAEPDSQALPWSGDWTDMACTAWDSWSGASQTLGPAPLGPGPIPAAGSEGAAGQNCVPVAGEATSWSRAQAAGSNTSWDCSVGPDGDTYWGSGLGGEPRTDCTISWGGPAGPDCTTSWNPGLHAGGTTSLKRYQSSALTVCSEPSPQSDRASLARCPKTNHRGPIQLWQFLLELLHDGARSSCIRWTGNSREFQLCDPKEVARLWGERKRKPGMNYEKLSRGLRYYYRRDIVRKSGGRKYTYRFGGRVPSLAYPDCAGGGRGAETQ
The note with it: protein: recombinant; tags: N-terminal GST; dsDNA, one strand shown. An outline of the steps:
as §1

In the next assay the target is T5, ELF3 (Homo sapiens, UniProt P78545 1-371).
T5 sequence: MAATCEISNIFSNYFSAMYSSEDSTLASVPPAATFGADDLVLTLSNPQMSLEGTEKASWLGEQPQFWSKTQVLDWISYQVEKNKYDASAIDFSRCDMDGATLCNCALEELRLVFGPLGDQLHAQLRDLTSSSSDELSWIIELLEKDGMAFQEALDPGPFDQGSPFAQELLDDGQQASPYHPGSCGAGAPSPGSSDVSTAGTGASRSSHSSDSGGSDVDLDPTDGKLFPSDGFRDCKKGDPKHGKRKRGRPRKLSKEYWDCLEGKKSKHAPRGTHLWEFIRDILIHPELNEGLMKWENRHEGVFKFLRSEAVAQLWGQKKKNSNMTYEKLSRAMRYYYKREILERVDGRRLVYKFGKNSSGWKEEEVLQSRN
The note with it: protein: recombinant; tags: N-terminal GST; dsDNA, one strand shown. An outline of the steps: as §1

The next assay has as its target CRX (Homo sapiens, UniProt O43186 1-299). To be noted: protein: recombinant; tags: N-terminal GST; dsDNA, one strand shown. The method in brief:
as §1

A further assay has as its target ETV1 (Homo sapiens, UniProt P50549 1-477). The note with it: protein: recombinant; tags: N-terminal GST; dsDNA, one strand shown. An outline of the steps: as §1
A further assay addresses T6, ERF (Homo sapiens, UniProt P50548 1-548).
T6 sequence: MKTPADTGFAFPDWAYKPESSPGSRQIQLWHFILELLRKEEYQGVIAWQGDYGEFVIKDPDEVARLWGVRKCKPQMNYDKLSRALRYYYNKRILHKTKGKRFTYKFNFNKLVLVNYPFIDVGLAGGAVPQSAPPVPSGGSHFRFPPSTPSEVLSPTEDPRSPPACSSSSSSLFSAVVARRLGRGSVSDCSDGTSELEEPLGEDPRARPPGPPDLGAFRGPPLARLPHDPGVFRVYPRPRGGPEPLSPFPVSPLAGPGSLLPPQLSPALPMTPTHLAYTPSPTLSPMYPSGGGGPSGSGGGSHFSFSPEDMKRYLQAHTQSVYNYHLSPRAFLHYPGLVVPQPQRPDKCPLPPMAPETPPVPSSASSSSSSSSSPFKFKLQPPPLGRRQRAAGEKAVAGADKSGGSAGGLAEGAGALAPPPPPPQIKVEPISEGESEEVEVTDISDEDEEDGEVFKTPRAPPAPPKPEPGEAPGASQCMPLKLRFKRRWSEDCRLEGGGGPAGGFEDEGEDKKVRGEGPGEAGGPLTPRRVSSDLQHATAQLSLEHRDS
The note with it: protein: recombinant; tags: N-terminal GST; dsDNA, one strand shown. An outline of the steps: as §1

The next assay concerns the target T7, ETV3L (Homo sapiens, UniProt Q6ZN32 1-361).
T7 sequence: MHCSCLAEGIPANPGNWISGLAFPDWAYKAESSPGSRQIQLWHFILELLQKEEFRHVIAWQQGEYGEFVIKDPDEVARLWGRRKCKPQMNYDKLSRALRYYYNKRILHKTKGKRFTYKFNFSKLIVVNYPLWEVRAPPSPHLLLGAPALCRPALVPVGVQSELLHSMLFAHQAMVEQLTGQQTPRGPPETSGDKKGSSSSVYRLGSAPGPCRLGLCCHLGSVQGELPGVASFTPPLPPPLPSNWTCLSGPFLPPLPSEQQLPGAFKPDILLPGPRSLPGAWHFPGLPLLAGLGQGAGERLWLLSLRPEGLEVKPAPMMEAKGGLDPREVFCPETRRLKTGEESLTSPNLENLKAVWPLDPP
The note with it: protein: recombinant; tags: N-terminal GST; dsDNA, one strand shown. An outline of the steps: as §1

A further assay has as its target T8, ETS2 (Homo sapiens, UniProt P15036 1-469).
T8 sequence: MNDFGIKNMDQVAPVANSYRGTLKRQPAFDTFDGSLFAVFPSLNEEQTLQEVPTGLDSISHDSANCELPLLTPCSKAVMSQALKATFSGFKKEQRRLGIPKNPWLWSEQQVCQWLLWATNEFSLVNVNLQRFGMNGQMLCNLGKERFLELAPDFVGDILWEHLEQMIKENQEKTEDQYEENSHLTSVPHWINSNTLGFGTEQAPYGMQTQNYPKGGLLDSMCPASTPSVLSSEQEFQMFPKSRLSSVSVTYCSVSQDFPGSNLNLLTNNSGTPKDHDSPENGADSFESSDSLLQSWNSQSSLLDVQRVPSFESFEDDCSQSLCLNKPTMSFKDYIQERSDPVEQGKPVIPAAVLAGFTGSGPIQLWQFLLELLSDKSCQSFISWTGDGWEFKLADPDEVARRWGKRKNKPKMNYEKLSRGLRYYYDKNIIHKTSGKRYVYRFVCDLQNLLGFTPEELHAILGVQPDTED
To be noted: protein: recombinant; tags: N-terminal GST; dsDNA, one strand shown. The method in brief: as §1

A further assay addresses T9, SPDEF (Homo sapiens, UniProt O95238 1-335).
T9 sequence: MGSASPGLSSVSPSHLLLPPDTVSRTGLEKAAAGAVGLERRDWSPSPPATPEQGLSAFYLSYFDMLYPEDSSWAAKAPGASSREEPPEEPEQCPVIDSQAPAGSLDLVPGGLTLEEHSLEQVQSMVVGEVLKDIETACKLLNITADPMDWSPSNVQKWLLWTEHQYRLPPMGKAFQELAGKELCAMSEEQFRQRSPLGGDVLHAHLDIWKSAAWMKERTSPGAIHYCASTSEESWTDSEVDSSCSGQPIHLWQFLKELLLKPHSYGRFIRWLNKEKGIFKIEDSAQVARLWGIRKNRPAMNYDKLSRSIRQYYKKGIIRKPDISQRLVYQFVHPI
To be noted: protein: recombinant; tags: N-terminal GST; dsDNA, one strand shown. The method in brief: as §1

A further assay has as its target T10, ETV7 (Homo sapiens, UniProt Q9Y603 1-341).
T10 sequence: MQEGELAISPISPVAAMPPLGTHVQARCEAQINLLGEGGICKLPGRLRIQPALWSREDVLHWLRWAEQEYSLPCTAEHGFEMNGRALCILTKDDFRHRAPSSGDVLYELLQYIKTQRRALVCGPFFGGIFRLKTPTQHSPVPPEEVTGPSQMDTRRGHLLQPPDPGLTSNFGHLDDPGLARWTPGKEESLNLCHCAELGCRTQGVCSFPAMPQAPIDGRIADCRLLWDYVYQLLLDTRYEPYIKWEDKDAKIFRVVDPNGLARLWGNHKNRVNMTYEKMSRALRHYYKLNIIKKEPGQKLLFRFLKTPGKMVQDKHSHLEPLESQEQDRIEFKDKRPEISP
To be noted: protein: recombinant; tags: N-terminal GST; dsDNA, one strand shown. An outline of the steps: as §1

The target of a further assay is T11, ELF5 (Homo sapiens, UniProt Q9UKW6-2 1-255).
T11 sequence: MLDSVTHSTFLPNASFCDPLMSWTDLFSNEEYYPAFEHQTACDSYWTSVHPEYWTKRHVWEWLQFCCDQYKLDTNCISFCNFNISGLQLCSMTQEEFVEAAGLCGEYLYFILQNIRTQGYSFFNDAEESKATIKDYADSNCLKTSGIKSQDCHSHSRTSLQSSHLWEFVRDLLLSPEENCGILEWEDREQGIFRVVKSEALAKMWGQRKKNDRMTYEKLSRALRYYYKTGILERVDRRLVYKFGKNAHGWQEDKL
The note with it: protein: recombinant; tags: N-terminal GST; dsDNA, one strand shown. The method in brief: as §1

The next assay addresses T12, ETV3 (Homo sapiens, UniProt P41162-2 1-143).
T12 sequence: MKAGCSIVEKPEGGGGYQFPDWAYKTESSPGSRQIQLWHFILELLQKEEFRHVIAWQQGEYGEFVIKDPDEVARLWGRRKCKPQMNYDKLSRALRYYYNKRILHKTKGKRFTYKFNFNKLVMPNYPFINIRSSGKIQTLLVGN
To be noted: protein: recombinant; tags: N-terminal GST; dsDNA, one strand shown. The method in brief: as §1

Another assay addresses ETV6 (Homo sapiens, UniProt P41212 1-452). To be noted: protein: recombinant; tags: N-terminal GST; dsDNA, one strand shown. An outline of the steps:
as §1

Chain of ETV6 (P41212 whole entry): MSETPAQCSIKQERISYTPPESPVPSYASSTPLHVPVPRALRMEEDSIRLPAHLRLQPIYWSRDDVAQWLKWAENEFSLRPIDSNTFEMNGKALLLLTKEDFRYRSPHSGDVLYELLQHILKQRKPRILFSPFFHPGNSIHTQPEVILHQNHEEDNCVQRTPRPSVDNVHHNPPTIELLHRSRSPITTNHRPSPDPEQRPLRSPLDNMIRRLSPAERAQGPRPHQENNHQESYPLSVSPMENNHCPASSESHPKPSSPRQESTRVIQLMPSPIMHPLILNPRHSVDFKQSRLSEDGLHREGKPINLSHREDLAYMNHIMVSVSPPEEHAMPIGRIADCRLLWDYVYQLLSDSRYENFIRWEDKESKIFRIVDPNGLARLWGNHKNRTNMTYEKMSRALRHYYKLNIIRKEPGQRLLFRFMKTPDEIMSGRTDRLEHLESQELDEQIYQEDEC
Chain of HSF1 (Q00613 whole entry): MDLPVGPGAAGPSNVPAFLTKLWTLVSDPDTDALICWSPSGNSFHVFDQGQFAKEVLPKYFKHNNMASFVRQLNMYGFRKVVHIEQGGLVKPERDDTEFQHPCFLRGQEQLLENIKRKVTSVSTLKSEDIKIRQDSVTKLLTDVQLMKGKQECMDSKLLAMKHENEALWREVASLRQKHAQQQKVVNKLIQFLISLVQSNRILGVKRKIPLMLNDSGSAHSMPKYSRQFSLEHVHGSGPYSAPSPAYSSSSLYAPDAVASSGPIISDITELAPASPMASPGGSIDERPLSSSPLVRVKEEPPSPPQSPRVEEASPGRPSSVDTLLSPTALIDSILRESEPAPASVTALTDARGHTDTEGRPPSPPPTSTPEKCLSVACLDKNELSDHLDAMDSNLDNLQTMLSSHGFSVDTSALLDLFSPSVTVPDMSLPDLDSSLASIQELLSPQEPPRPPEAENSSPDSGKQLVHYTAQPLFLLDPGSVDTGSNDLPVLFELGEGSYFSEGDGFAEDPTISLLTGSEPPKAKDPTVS
Chain of ETV5 (P41161 whole entry): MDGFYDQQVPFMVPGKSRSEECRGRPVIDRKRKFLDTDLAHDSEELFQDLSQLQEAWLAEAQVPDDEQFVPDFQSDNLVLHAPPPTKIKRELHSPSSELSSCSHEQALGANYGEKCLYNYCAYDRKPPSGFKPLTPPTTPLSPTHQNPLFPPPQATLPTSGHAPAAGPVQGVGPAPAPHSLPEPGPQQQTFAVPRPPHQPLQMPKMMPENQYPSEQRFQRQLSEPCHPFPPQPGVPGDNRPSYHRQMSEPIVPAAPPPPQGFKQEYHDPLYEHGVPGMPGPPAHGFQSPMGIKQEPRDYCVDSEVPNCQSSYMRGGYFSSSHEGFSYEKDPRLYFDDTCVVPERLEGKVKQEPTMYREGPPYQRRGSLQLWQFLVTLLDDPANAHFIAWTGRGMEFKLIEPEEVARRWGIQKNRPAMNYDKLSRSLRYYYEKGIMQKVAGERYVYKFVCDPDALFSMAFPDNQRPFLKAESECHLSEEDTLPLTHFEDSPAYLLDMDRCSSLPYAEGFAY
Chain of ELF4 (Q99607 whole entry): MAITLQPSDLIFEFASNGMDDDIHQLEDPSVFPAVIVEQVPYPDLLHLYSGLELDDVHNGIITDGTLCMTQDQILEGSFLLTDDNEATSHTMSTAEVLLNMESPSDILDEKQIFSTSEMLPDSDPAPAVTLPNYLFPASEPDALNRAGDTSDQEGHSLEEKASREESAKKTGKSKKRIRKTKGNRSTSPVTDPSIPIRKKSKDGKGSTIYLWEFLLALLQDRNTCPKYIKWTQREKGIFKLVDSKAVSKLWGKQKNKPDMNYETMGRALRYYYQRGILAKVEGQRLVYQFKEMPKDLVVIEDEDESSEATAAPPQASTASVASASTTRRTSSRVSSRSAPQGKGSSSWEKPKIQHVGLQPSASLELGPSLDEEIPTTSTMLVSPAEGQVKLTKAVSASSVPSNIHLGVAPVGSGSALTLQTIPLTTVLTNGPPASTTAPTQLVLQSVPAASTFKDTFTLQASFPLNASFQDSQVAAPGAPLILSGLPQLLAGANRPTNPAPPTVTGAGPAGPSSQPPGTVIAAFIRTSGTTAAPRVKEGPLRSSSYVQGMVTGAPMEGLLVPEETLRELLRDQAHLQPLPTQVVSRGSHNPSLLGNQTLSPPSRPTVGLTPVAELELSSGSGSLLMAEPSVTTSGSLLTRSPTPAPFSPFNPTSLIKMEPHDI
Chain of ETV1 (P50549 whole entry): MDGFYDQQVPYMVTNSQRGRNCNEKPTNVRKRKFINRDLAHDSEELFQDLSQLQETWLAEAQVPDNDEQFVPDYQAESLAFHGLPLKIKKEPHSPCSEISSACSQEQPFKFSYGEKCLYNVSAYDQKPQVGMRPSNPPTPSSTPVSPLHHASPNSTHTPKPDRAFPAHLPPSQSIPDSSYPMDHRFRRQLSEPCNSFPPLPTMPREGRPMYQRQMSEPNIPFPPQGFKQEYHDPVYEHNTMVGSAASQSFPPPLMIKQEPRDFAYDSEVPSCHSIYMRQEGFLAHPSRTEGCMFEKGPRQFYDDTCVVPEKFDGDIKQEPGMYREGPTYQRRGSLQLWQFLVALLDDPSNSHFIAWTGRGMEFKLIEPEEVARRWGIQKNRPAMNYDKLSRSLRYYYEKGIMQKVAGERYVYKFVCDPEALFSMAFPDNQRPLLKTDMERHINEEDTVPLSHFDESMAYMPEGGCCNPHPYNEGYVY
Chain of CRX (O43186 whole entry): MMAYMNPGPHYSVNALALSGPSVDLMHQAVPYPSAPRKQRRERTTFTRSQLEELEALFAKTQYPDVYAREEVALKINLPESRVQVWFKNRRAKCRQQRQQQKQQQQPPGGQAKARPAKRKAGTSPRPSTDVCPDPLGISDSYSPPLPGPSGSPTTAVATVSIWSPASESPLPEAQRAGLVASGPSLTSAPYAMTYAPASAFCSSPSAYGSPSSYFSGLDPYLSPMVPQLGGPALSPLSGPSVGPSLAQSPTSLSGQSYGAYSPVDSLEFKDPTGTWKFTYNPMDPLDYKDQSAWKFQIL

Take ATTAAT: the binding signal is 1.16 fold enrichment (6-mer frequency, TF over GST control) with FEV; 1.26 fold enrichment (6-mer frequency, TF over GST control) with ETV5; 2.47 fold enrichment (6-mer frequency, TF over GST control) with HSF1; 1.18 fold enrichment (6-mer frequency, TF over GST control) with SPIC; 1.19 fold enrichment (6-mer frequency, TF over GST control) with ELF4; 1.23 fold enrichment (6-mer frequency, TF over GST control) in the assay with ELK4. For the same sequence, the binding signal in the assay with ETV2 was 1.25 fold enrichment (6-mer frequency, TF over GST control); with ELF3, 1.05 fold enrichment (6-mer frequency, TF over GST control); with CRX, 3.95 fold enrichment (6-mer frequency, TF over GST control); with ETV1 it was 1.25 fold enrichment (6-mer frequency, TF over GST control); with ERF, 1.25 fold enrichment (6-mer frequency, TF over GST control); in the assay with ETV3L it was 1.18 fold enrichment (6-mer frequency, TF over GST control). The binding signal with ETS2 was 1.27 fold enrichment (6-mer frequency, TF over GST control); with SPDEF it was 1.23 fold enrichment (6-mer frequency, TF over GST control); with ETV7, 1.21 fold enrichment (6-mer frequency, TF over GST control); with ELF5, 1.18 fold enrichment (6-mer frequency, TF over GST control); with ETV3 it was 1.25 fold enrichment (6-mer frequency, TF over GST control); with ETV6 it was 1.3 fold enrichment (6-mer frequency, TF over GST control).
